Assay outcomes as filed in PubChem.
Rows were chosen to be rich in hits. Some 1.2% of all compounds tested hit in one or more screens of this group.
N-glyco inh – blocks N-linked glycosylation in D54 reporter cells; hit rate 0.23% among 360,000; reporter increase, % at 12.5 µM; D54 ERlucT glycosylation luciferase reporter, 24 h; percent of 100 nM tunicamycin response;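 active = mean luciferase reporter signal, scaled so untreated is 0 and the glycosylation-blocking control 100, at or above a set limit in every replicate; inconclusive = mean reaches the limit but not every replicate does; inactive = mean below the limit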;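 also: luciferase carries N-glycosylation sites so blocking glycosylation raises the light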
Casp6 inh – inhibitors of human caspase-6 | P55212 | purified caspase-6, Z-VEID-R110 cleavage fluorescence | hit rate 0.53% among 350,000 | inhibition, % at 12.5 µM;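 active = mean inhibition across replicates at least about 35%, with every replicate also reaching that limit, limit read from the data; inconclusive = only one of the two criteria met; inactive = neither criterion met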
NSD2 HMT inh – NSD2 (human) methyltransferase inhibition; inhibition, % at 12.5 µM; NSD2 peptide methylation, AlphaScreen, 120 min; hit rate 0.54% among 310,000; in the data active = inhibition above about 50%
RAD54 branch – blocks human RAD54 Holliday junction branch migration. hit rate 0.14% among 360,000. Q92698. AID 602329. inhibition, % at 10.4 µM. FAM/BHQ fluorescence;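 active = mean normalized replicate activity at least 40 and at least half of replicates scoring 40 or more; inconclusive = only one of the two criteria met; inactive = mean below 40 and under half of replicates reaching 40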;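 also: inhibitors cause a drop in the FAM fluorescence signal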
RAD52 anneal inh – inhibitors of human RAD52 DNA annealing; AID 651710; recombinant RAD52 DNA annealing, FRET fluorescence; P43351; hit rate 0.46% among 360,000; inhibition, % at 18.7 µM;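 active = every replicate showing at least 50% inhibition; inconclusive = mean inhibition at least 50% but not in every replicate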
DNA binding – DNA binding artifact in Rad54 counter-screen; shares compounds with RAD54 branch; Acridine orange-DNA displacement, fluorescence polarization, 20 min; AC50, µM (series often up to 35 µM); hit rate 8% among 460; AID 651673;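 active = signal drop giving an AC50 within twice the top valid tested concentration of each sample, actives reach about 35 µM in these data; inactive = activity opposite to expected, plus the rest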;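 also: polarization loss reports compound binding to salmon sperm DNA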
Of the large screens only hits and unclear results are named; the others gave an inactive call (follow-up assays come after a bar, where shown); ! = repeats disagree.

CCN1CCN(c2cc(C)c3cc(NC(=S)N4CCCC4)ccc3n2)CC1	none (no result: Casp6 inh, RAD54 branch)
COc1ccc2c3c(n(C)c2c1)[C@H](CO)N(Cc1ccccc1OC)CC31CCN(C(=O)C2CC2)CC1	none (no result: N-glyco inh, NSD2 HMT inh, RAD54 branch)
COc1ccccc1NC(=O)N1CCCCN2[C@@H](CO)[C@H](c3ccc(-c4ccccc4)cc3)[C@@H]2C1	RAD52 anneal inh 67.2 (no result: N-glyco inh, NSD2 HMT inh)
Clc1ccc2c(NCCNC3CCCCC3)ccnc2c1	none (no result: NSD2 HMT inh)
CCOc1ccc(Br)cc1C1=NN(C(C)=O)C(c2ccc([N+](=O)[O-])s2)O1 (stereo not given)	N-glyco inh 36
Cc1c(O)cc2c(c1O)C(=O)CC(c1ccccc1)O2 (stereo not given)	N-glyco inh 43.1 (no result: NSD2 HMT inh)
COc1ccc(C(=O)c2no[n+]([O-])c2C(=O)c2ccc(OC)cc2)cc1	none (no result: Casp6 inh, NSD2 HMT inh, RAD54 branch, RAD52 anneal inh)
CC(=O)c1cccc(-c2ccnc3c2CC(C(=O)NCc2cccs2)O3)c1 (stereo not given)	N-glyco inh 34
CN1CCN(CC(=O)n2c3c(c4ccccc42)CCCC3)CC1	none (no result: Casp6 inh, RAD54 branch, RAD52 anneal inh)
COc1cccc(S(=O)(=O)N2[C@@H]3CNC[C@H]2C3c2ccc(/C=C/c3ccccc3)cc2)c1 (stereo not given in full)	none (no result: N-glyco inh, NSD2 HMT inh, RAD54 branch)
CC(CCCN1CCCC1)Nc1ccnc2cc(Cl)ccc12 (stereo not given)	RAD54 branch 55, RAD52 anneal inh 51 | DNA binding inactive
COc1cccc(-c2ccc(C3[C@@H]4CN(S(=O)(=O)c5ccccc5C)C[C@H]3N4)cc2)c1 (stereo not given in full)	RAD52 anneal inh 73! (no result: N-glyco inh, NSD2 HMT inh, RAD54 branch)
CC1CC(C)CN(CCCNC(=O)C2CCN(c3ncnc4c3sc3cccc(F)c34)CC2)C1 (stereo not given)	none (no result: N-glyco inh, Casp6 inh, RAD54 branch, RAD52 anneal inh)
O=C(Cc1ccc(S(=O)(=O)N2CCCCC2)s1)Nc1ccc(F)cc1F	none (no result: Casp6 inh, RAD52 anneal inh)
C[C@@H]1CN([C@@H](C)CO)C(=O)c2cc(NC(=O)CCN3CCOCC3)ccc2O[C@@H]1CN(C)S(=O)(=O)c1cn(C)cn1	none (no result: N-glyco inh, NSD2 HMT inh)
O=C(Nc1cccc([N+](=O)[O-])c1)c1cc(S(=O)(=O)N2CCOCC2)cs1	RAD54 branch 57 | DNA binding inactive
CC(=O)N1N=C(c2ccc(C)cc2)OC1c1ccc(Br)cc1 (stereo not given)	none (no result: RAD54 branch)
COc1ccc2c3c(n(C)c2c1)[C@H](CO)N(C)CC31CCN(C(=O)Nc2c(C)noc2C)CC1	none (no result: N-glyco inh, NSD2 HMT inh, RAD54 branch)
OCCN1CCN(CC/C=C2/c3ccccc3CSc3ccccc32)CC1	none
O=C(Nc1ccc(NC(=O)c2ccc(Cl)cc2Cl)cc1)c1ccc2c(c1)OCO2	none
COc1cccc(-c2nc(N3CCN(Cc4ccccc4)CC3)c3ccccc3n2)c1O	RAD54 branch 64 | DNA binding inactive
O=C(Nc1ccccc1[N+](=O)[O-])c1cc(S(=O)(=O)N2CCOCC2)cs1	none
COC(=O)CN1C(=O)COc2ccc(S(=O)(=O)N3CCCCC3)cc21	Casp6 inh 51.8
CN1C(=O)c2cc(NC(=O)Cc3cccs3)ccc2OC[C@@H]2O[C@@H](CC(=O)NCCc3ccncc3)CC[C@@H]21	Casp6 inh 69.3 (no result: N-glyco inh, NSD2 HMT inh)
COc1ccccc1NC(=O)N1CCCCN2[C@H](CO)[C@H](c3ccc(-c4cccc(C)c4)cc3)[C@H]2C1	none (no result: N-glyco inh, NSD2 HMT inh)
CC(=O)Nc1ccc2cc3ccc(NC(C)=O)cc3nc2c1	N-glyco inh 36, RAD54 branch 51 (no result: NSD2 HMT inh) | DNA binding inactive
COc1cccc2sc3ccc(NCc4ccc5c(c4)OCO5)cc3c(=O)c12	none (no result: NSD2 HMT inh)
CC=Cc1ccc2n(c1=O)C[C@@H]1[C@@H](CO)[C@H](C(=O)NCC3CC3)[C@H]2N1Cc1cccnc1 (mixture of isomers)	none (no result: N-glyco inh, NSD2 HMT inh)
COCCn1c(SCCN2CCOCC2)nc2c1c(=O)[nH]c(=O)n2C	Casp6 inh 35.5 (no result: NSD2 HMT inh)
O=C(Nc1cc(F)ccc1F)N1CCCCN2[C@H](C1)[C@H](c1ccc(C3=CCCCC3)cc1)[C@@H]2CO	none (no result: N-glyco inh, NSD2 HMT inh)
CN1CCN(c2ncnc3c2[nH]c2ccc(F)cc23)CC1	RAD54 branch 75.9 (no result: Casp6 inh, NSD2 HMT inh, RAD52 anneal inh) | DNA binding inactive
CCN(C(=O)C(C)N1C(=O)/C(=C/c2ccco2)SC1=S)C1CCS(=O)(=O)C1 (stereo not given)	Casp6 inh 50.2
CN1c2ccc(C3=CCCCC3)cc2[C@@H]2[C@@H](CCN2C(=O)Nc2ccccc2F)[C@@H]1CO	none (no result: N-glyco inh, NSD2 HMT inh)
Cc1cc(C)c2nc(C)cc(Nc3ccc(C(=O)NCCO)cc3)c2c1	RAD54 branch 50 | DNA binding inactive
COc1ccc(CCN2CC(C(=O)NCCc3ccc(C)cc3)CC2=O)cc1OC (stereo not given)	Casp6 inh 47.8
CN(C)CCCN(C(=O)c1ccc(Cl)s1)c1nc2cc3c(cc2s1)OCO3	none
COc1ccc(Nc2nc(N3CCCCC3)c3ccccc3n2)cc1	none (no result: Casp6 inh, RAD52 anneal inh)
COC(=O)C[C@H]1CC[C@@H]2[C@H](COc3ccc(NC(=O)c4cnccn4)cc3C(=O)N2C)O1	Casp6 inh 57.0 (no result: N-glyco inh, NSD2 HMT inh)
Cc1ccccc1-c1ccc(C2[C@@H]3CN(S(=O)(=O)c4ccccc4C)C[C@H]2N3)cc1 (stereo not given in full)	RAD52 anneal inh 72! (no result: N-glyco inh, NSD2 HMT inh, RAD54 branch)
O=C(Oc1cccc(-n2cnnn2)c1)c1ccccc1	none (no result: RAD54 branch)
COc1cc(NC(=O)c2ccccc2OCc2ccccc2)cc(OC)c1OC	N-glyco inh 28
COc1ccc(-n2c(-c3ccc(Cl)cc3)c[n+]3c2CCc2ccccc2-3)cc1	none (no result: RAD54 branch)
C[C@@H]1CCCCO[C@@H](CN(C)CC2CCCCC2)[C@H](C)CN([C@H](C)CO)C(=O)c2cc(NC(=O)c3ccccc3)ccc2O1	none (no result: N-glyco inh, NSD2 HMT inh)
N#Cc1c(NCCN)nc(-c2ccco2)c2c1CCCC2	N-glyco inh 32.9 (no result: Casp6 inh, RAD54 branch, RAD52 anneal inh)
Cc1cc(SCC(=O)c2ccc3c(c2)OCO3)nc2ccccc12	none (no result: Casp6 inh, RAD52 anneal inh)
Cc1ccc2nc3c(c(Nc4ccc5c(c4)OCCO5)c2c1)CCC3	RAD54 branch 61 | DNA binding inactive
O=C1c2ccc3c4c(ccc(c24)C(=O)N1c1ccc2ccccc2c1)CC3	none (no result: Casp6 inh, RAD52 anneal inh)
CCN(CC)c1ccc(N=Cc2ccc(N(CC)CC)cc2O)cc1	none (no result: Casp6 inh, RAD54 branch, RAD52 anneal inh)
C=CCc1ccccc1OCC(O)CN1CCN(CCN2C(=O)c3cccc4cccc(c34)C2=O)CC1 (stereo not given)	RAD54 branch 99.5 | DNA binding inactive
O=c1c(-c2c(O)cc(O)c3c(=O)cc(-c4ccc(O)cc4)oc23)c(-c2ccc(O)cc2)oc2cc(O)cc(O)c12	Casp6 inh 83 (no result: NSD2 HMT inh)
Cc1ccc(NC(=O)C2CCCC2)c(C)c1	none (no result: N-glyco inh, Casp6 inh, RAD54 branch, RAD52 anneal inh)
COc1cc2c(cc1OC)CN(c1nc(CN3CCCCC3)nc3sc4c(c13)CCCC4)CC2	none (no result: Casp6 inh, RAD54 branch, RAD52 anneal inh)
CC(OC(=O)c1ccco1)C(=O)NCc1ccc2c(c1)OCO2 (stereo not given)	none
C[C@H]1CN([C@@H](C)CO)C(=O)Cc2cc(NC(=O)C3CC3)ccc2O[C@@H]1CN(C)C(=O)Nc1ccc2c(c1)OCO2	none (no result: N-glyco inh, NSD2 HMT inh)
Cc1ccc(-n2[nH]c(C)c(/C=N/Nc3ccc([N+](=O)[O-])cc3[N+](=O)[O-])c2=O)cc1C	NSD2 HMT inh 62 (no result: Casp6 inh, RAD54 branch, RAD52 anneal inh)
COc1ccccc1/C=C1\SC(=S)N(CCC(=O)Nc2ccc(C(=O)O)c(O)c2)C1=O	Casp6 inh 41 (no result: RAD54 branch)
